Data taken from PubChem BioAssay.
Activity calls are given as the source filed them.

Legend:
[1] = test system: Plasmodium falciparum Sir2 (PF13_0152, Sir2A); assay: Plasmodium falciparum Sir2A binding compounds – biochemical, small-molecule microarray, 635 nm fluorescence, primary screen (AID 1098); settings: fluorescence 635 nm, higher = more signal;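 also: score merges spot fluorescence intensity with its signal-to-noise ratio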
[2] = probe aDKK1 binding to arrayed compounds – biochemical, biotinylated probe, 635/667 nm fluorescence, primary screen (AID 1099); settings: small-molecule microarray, higher = more signal;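 also: score merges 667nm spot fluorescence with signal to noise across triplicate slides; reference of the scale not given here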
[3] = probe aCHRDL2 binding to arrayed compounds – biochemical, biotinylated probe, 635/667 nm fluorescence, primary screen (AID 1100); settings: small-molecule microarray, higher = more signal
[4] = change in splice reporter luminescence, either direction, cell-based, HEK293, spliceosome inhibition project, primary screen (AID 1101); settings: HEK293 splicing luciferase reporter, 24 h, higher = more signal, called active from +8 up or from −8 down;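 also: HEK293 cells carrying a splicing-competent luciferase reporter gene; test concentration not given here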
[5] = molecular target: Fibroblast growth factor 10 (Homo sapiens) (UniProt O15520); assay: compounds binding fibroblast growth factor 10 – biochemical, small-molecule microarray, 635 nm fluorescence, primary screen (AID 1102); settings: FGF10 binding, fluorescence 635 nm, higher = more signal
[6] = test system: glycogen synthase kinase-3 (GSK3A per assay name; protocol says GSK3B); assay: compounds binding glycogen synthase kinase-3 – biochemical, small-molecule microarray, 635 nm fluorescence, GSK3A, primary screen (AID 1103); settings: fluorescence 635 nm, higher = more signal; also: the record names both GSK3A and GSK3B
[7] = molecular target: Epidermal growth factor receptor (Homo sapiens) (UniProt P00533); assay: compounds binding epidermal growth factor receptor – biochemical, small-molecule microarray, 635 nm fluorescence, primary screen (AID 1104); settings: EGFR binding, higher = more signal;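 also: score merges 667 nm emission intensity with spot signal to noise over triplicate slides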
[8] = molecular target: Follistatin-related protein 3 (Homo sapiens) (UniProt O95633); assay: compounds binding follistatin-related protein 3 – biochemical, small-molecule microarray, 635 nm fluorescence, primary screen (AID 1105); settings: FSTL3 binding, higher = more signal;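 also: score merges emission near 667 nm and signal to noise per printed spot across three slides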
[9] = molecular target: Dickkopf-related protein 1 (Homo sapiens) (UniProt O94907); assay: small molecules binding DKK1 protein – biochemical, small-molecule microarray, 635 nm fluorescence scan, primary screen (AID 1106); settings: higher = more signal;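 also: score merges emission near 667 nm with signal to noise over three replicate slides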
[10] = test system: Inhibin beta A chain (activin A); assay: small molecules binding activin A – biochemical, small-molecule microarray, 635 nm fluorescence scan, primary screen (AID 1107); settings: INHBA, higher = more signal;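 also: mouse activin A protein probed at 4.33 µg/mL on printed slides; score merges bound-protein fluorescence near 667 nm with spot signal-to-noise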

Sequence of Epidermal growth factor receptor (Homo sapiens) (P00533 whole entry, looked up): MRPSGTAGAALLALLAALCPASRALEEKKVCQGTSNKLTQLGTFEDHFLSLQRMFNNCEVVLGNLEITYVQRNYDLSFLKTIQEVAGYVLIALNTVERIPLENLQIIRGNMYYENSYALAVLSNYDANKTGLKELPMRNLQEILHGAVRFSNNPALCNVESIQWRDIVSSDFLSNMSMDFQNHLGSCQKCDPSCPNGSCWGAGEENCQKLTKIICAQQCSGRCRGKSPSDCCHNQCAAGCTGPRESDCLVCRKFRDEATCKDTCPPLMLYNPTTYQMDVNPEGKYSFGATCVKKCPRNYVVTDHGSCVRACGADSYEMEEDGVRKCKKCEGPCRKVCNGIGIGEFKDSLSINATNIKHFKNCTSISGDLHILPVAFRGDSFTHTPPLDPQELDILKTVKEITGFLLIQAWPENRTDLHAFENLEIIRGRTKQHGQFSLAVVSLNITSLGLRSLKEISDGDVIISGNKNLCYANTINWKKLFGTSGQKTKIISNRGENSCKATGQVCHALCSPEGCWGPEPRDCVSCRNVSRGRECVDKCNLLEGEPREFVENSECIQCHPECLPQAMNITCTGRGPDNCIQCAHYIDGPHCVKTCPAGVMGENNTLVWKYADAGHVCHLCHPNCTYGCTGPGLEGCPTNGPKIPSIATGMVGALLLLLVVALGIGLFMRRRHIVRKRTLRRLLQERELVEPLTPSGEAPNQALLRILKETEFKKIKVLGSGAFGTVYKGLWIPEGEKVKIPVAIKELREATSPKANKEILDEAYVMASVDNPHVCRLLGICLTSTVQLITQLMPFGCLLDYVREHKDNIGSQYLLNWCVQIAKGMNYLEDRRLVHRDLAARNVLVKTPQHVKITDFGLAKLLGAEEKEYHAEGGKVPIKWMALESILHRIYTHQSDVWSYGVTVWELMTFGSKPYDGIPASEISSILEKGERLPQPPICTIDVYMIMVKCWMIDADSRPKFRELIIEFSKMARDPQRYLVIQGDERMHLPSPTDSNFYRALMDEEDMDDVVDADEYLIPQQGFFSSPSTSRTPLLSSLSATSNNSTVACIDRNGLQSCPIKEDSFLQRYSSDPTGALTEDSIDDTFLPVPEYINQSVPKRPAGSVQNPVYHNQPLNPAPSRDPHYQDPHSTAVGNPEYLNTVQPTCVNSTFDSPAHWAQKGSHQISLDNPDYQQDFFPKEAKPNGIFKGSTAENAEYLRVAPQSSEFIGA
Sequence of Dickkopf-related protein 1 (Homo sapiens) (O94907 whole entry, looked up): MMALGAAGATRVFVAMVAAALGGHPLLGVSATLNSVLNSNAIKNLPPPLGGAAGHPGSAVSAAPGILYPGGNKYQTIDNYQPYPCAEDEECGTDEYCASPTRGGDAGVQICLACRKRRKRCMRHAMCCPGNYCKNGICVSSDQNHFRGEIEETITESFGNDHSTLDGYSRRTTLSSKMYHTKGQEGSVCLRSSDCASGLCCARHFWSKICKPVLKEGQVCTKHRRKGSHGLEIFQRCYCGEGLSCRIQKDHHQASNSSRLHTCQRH
Sequence of Fibroblast growth factor 10 (Homo sapiens) (O15520 whole entry, looked up): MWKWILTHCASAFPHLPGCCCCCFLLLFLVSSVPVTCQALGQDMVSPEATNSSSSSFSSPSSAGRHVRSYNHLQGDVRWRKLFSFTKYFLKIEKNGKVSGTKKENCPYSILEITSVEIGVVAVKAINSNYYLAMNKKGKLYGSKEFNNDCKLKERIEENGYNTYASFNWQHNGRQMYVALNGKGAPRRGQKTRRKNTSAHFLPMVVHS
Sequence of Follistatin-related protein 3 (Homo sapiens) (O95633 whole entry, looked up): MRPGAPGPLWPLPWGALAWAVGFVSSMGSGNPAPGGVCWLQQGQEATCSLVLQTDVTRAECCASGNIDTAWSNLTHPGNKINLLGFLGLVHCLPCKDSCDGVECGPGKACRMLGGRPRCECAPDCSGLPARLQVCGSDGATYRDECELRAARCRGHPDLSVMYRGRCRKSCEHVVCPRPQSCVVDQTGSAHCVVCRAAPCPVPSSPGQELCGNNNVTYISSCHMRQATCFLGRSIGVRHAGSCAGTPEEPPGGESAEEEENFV

Row | Compound | composite z-score [1] | composite z-score [2] | composite z-score [3] | z-score [4] | composite z-score [5] | composite z-score [6] | composite z-score [7] | composite z-score [8] | composite z-score [9] | composite z-score [10]
1 | CON(C)C(=O)C=C1C[C@@H](c2cccc(Cl)c2)O[C@@H](c2cccc(Cl)c2)O1 | 1 | 0.0204 | -0.126 | -1.16 (inactive) | -0.148 | 0.846 | -0.185 | 0.243 | 0.484 | 0.9
2 | CCOC(=O)C[C@H]1[C@H](OC(=O)c2ccc(-c3ccccc3)cc2)[C@@H](NC(=O)C2CCCCC2)c2cc(OCCCO)ccc2N1C(=O)c1ccccc1 | 0.3 | -0.141 | -0.464 | -0.0213 (inactive) | 0.616 | 0.258 | 0.0979 | 0.584 | 0.237 | 0.117
3 | CC=CC(O)C1C=CC2C(=O)N(c3ccccc3)C(=O)C2N1Nc1ccc([N+](=O)[O-])cc1 (stereo not given) | 0.563 | -0.0639 | 0.0737 | 0.43 (inactive) | 0.455 | 0.464 | 0.496 | 0.501 | 0.113 | 0.896
4 | Cc1ccc(S[C@]2(C(=O)NCCN3CCOCC3)CC(=O)N(Cc3ccccc3C(F)(F)F)[C@@H]2c2ccc(CO)cc2I)cc1 | 1.3 | -0.102 | 0.93 | -1.55 (inactive) | -0.973 | -0.728 | -0.842 | -1.13 | -1.15 | 0.446
5 | CC(C)C(CO)N1C(=O)[C@]2(C)C3C(=O)OCCC/C=C\[C@H]3OC23C=CCN(c2ccc(Cl)cc2)C(=O)[C@@H]13 (stereo not given in full) | 1.11 | -0.095 | 0.38 | 0.242 (inactive) | -0.382 | -0.028 | -0.599 | -0.518 | -0.821 | 0.717
6 | CCOC(=O)C[C@H]1[C@H](OC(=O)c2ccc(C(=O)c3ccccc3)cc2)[C@@H](NC(=O)c2ccc3ccccc3c2)c2cc(OCCCO)ccc2N1C(=O)c1ccccc1 | 0.422 | 0.489 | 0.17 | -0.072 (inactive) | 0.734 | 0.993 | 0.0993 | 0.786 | 0.105 | 0.007
7 | COCCCNC(=O)[C@]1(Cc2ccccc2N=[N+]=[N-])N=C(c2ccc(OCCCO)cc2)O[C@@H]1c1ccccc1N=[N+]=[N-] | 0.707 | 0.609 | 0.942 | 1.93 (inactive) | 0.955 | 0.353 | -0.287 | 0.219 | -0.589 | 0.738
8 | CN(C)CCCNC(=O)[C@@]1(c2ccc([N+](=O)[O-])cc2)CC(=O)N(CC23CC4CC(CC(C4)C2)C3)[C@@H]1c1ccc(CO)cc1 | 1.72 | 0.774 | 0.811 | -0.102 (inactive) | 0.239 | 1.32 | 0.201 | 0.996 | 0.54 | 1.14
9 | COc1ccc(CCNC(=O)[C@@]2(Sc3ccc(C)cc3)CC(=O)N(Cc3cc(C(F)(F)F)cc(C(F)(F)F)c3)[C@@H]2c2ccc(CO)cc2I)cc1 | 1.15 | 0.277 | 0.901 | -0.871 (inactive) | -0.447 | -0.223 | -1.06 | -0.0666 | -0.744 | 0.533
10 | O=C1NCC(=O)N2[C@@H]1C[C@@H](C(=O)O)[C@H]2c1ccc(O)cc1 | 1.41 | -0.0052 | 0.128 | -0.22 (inactive) | 0.944 | 1.32 | -0.0519 | 1.37 | 1.78 | 0.571
11 | CC(C)(C)OC(=O)CC[C@@]1(C(=O)O)N=C(c2ccc(OCCCO)cc2)O[C@@H]1c1ccccc1 | 0.492 | 0.325 | 0.824 | -0.176 (inactive) | -0.0905 | -0.126 | -0.566 | -0.294 | -0.646 | 0.253
12 | CC(=O)NCCCC[C@@H]1NC(=O)[C@@H]2C[C@H](C(=O)O)[C@H](c3ccc(O)cc3)N2C1=O | 1.66 | -0.106 | 1.06 | -0.905 (inactive) | -0.947 | -1.18 | -1.7 | -1.98 | -1.46 | -2.08
13 | COCCOC(=O)N1C(=O)[C@@]2(c3cc(C#CC4(O)CCCCCC4)ccc31)[C@H](c1ccccc1OCCO)N1[C@H](c3ccccc3)[C@H](c3ccccc3)OC(=O)[C@H]1[C@@H]2C(N)=O | 0.651 | 0.255 | 0.0813 | -0.349 (inactive) | 0.804 | 1.28 | 0.442 | 1.14 | 1.06 | -0.132
14 | COc1ccc([Si](C)(C)[C@H]2[C@H](CC(=O)N3Cc4ccccc4C[C@H]3CO)O[C@@]3(C(=O)N(Cc4cccc(N5CCCCC5=O)c4)c4ccccc43)[C@@H]2C)cc1 | 1.2 | -0.205 | -0.181 | -0.519 (inactive) | 1.14 | 0.262 | 0.795 | 1.27 | 1.12 | 0.94
15 | O=C1OCCC=C[C@H]2OC34C=CCN(c5ccc(Cl)cc5)C(=O)[C@H]3N(CCCCCO)C(=O)[C@@H]4C12 (stereo not given in full) | 1.87 | -0.0263 | 0.255 | -0.443 (inactive) | -0.315 | 0.0788 | -0.935 | -0.713 | -0.172 | 0.883
16 | C=CC[C@]1(C(=O)N(C)C)N=C(c2ccc(OCCCO)cc2)O[C@H]1c1ccccc1N=[N+]=[N-] | 0.265 | 0.776 | 1.14 | -0.288 (inactive) | 0.762 | 0.346 | -0.257 | 0.859 | -0.367 | 0.889
17 | COCCOC(=O)N1C(=O)[C@@]2(c3cc(C#CC4=CCCCC4)ccc31)[C@H](c1ccc(O)cc1)N1[C@H](c3ccccc3)[C@H](c3ccccc3)OC(=O)[C@H]1[C@@H]2C(=O)Nc1nc2ccccc2s1 | 1.56 | 0.663 | -0.277 | 0.51 (inactive) | 1.33 | 1.24 | 0.383 | 1.19 | 0.45 | 0.248
18 | COC(=O)[C@@]1(Cc2ccc(OC)cc2)[C@H]2c3cc(C(=O)N(C)C)n(Cc4ccccc4)c3C[C@H]2CN1C(=O)c1ccccc1 | 0.656 | 0.268 | -0.332 | -2.28 (inactive) | 0.0697 | 0.0849 | -0.342 | -0.0447 | -0.128 | 0.825
19 | O=C1OCC=C[C@H]2OC34C=CCN(Cn5nnc6ccccc65)C(=O)[C@H]3N(CCCCCCO)C(=O)[C@@H]4[C@@H]12 (stereo not given in full) | 1.25 | 0.0374 | 0.538 | 0.434 (inactive) | -0.577 | 0.0986 | -0.896 | -1.02 | -0.566 | 0.955
20 | [N-]=[N+]=NCc1ccccc1C[C@@]1(C(N)=O)N=C(c2ccc(OCCCO)cc2)O[C@@H]1c1ccccc1CN=[N+]=[N-] | 0.448 | 1.09 | 0.378 | 0.515 (inactive) | 1.26 | 0.989 | -0.238 | 0.165 | 0.0137 | 0.764
21 | CCCCN1CC=CC23O[C@@H]4/C=C\CCC(C)OC(=O)C4[C@H]2C(=O)N(CCCCCCO)[C@@H]3C1=O (stereo not given in full) | 0.906 | -0.264 | 0.402 | 0.142 (inactive) | 0.107 | -0.782 | -0.63 | -1.04 | -0.842 | 0.703
22 | CCOC(=O)C1=CC[C@@H](c2ccccc2C(F)(F)F)N(S(=O)(=O)c2ccc(C)cc2)C1 | 1.23 | 1.27 | 1.18 | -2.27 (inactive) | 1.18 | 0.914 | 0.29 | 1.12 | -0.144 | 0.685
23 | COCCOC(=O)N1C(=O)[C@@]2(c3cc(C#Cc4ccc(OC)cc4)ccc31)[C@H](C(=O)N1CCN(c3ncccn3)CC1)[C@H]1C(=O)O[C@H](c3ccccc3)[C@H](c3ccccc3)N1[C@@H]2c1ccccc1OCCO | 0.625 | -0.0221 | 0.221 | -0.562 (inactive) | 0.343 | -0.142 | 0.139 | -0.181 | -0.163 | 0.443
24 | CC(C)(C)OC(=O)CC[C@]1(C(=O)O)N=C(c2ccc(OCCCO)cc2)O[C@H]1c1ccccc1CN=[N+]=[N-] | 0.814 | 0.905 | 0.764 | 0.325 (inactive) | 0.253 | -0.138 | -0.554 | -0.507 | -0.134 | 0.923
25 | COCCOC(=O)N1C(=O)[C@@]2(c3ccccc31)[C@H](c1ccc(OCCO)cc1)N1[C@H](c3ccccc3)[C@H](c3ccccc3)OC(=O)[C@H]1[C@@H]2C(=O)Nc1nc2ccccc2s1 | 1.45 | -0.223 | 0.414 | 0.579 (inactive) | 0.967 | 0.986 | 0.545 | 0.852 | 0.293 | 0.34
26 | CN(C)CCCNC(=O)[C@@H]1c2ccccc2C(=O)N(Cc2ccc(OC(F)(F)F)cc2)[C@H]1c1ccc(CO)cc1 | 1.33 | -0.115 | 0.56 | 0.0681 (inactive) | 0.0228 | 0.887 | -0.617 | 0.351 | 0.0558 | 0.561
27 | CCCC=C(CCC)[C@@H](NP(=O)(c1ccccc1)c1ccccc1)c1ccc(C(F)(F)F)cc1 | -1.78 | 0.578 | 0.333 | -0.139 (inactive) | 0.0142 | 0.734 | -0.0267 | -0.354 | -0.15 | 0.589
28 | CCCCN1CC=CC23O[C@@H]4C=CCOC(=O)[C@@H]4[C@H]2C(=O)N(CCCO)[C@@H]3C1=O (stereo not given in full) | 1.24 | -0.159 | 0.48 | -1.32 (inactive) | -0.816 | -1.16 | -0.953 | -1.18 | -1.05 | 0.396
29 | CC1CC/C=C\[C@H]2OC34C=CCN(CCN5CCOCC5)C(=O)[C@H]3N(CCO)C(=O)[C@@H]4C2C(=O)O1 (stereo not given in full) | -0.778 | -0.31 | 0.293 | -0.81 (inactive) | -0.992 | -0.831 | -0.707 | -0.781 | -0.137 | 0.761
